# An excerpt weighted towards active compounds, which were near 2.2% of everything screened.
# Giardia kill = Small Molecules that selectively kill Giardia lamblia: qHTS | hit rate 0.15% among 340,000 | AID 540267, 2011 | activity change, % at 7.66 µM, hits read low | Giardia lamblia trophozoite viability; in the data active = activity change below about -80%; inconclusive = between about -30% and that limit;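 also: parasites exposed to compound for two days anaerobically before the ATP read; % is scaled to controls: 0 for no effect and ±100 for the full control effect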
#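 Compounds were tested on trophozoites seeded at 100 cells/well and held 48 hrs at 37 deg C anaerobically. An ATP-based luminescent kit measured the remaining live cells.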
# IL2 activator = qHTS of IL-2 Activators; IL-2 activation reporter assay, cell-based qHTS; stimulated with anti-CD3/CD4/CD28 beads; in transgenic mouse T cells; activation, % (series mostly up to about 46 µM); hit rate 0.065% among 360,000; AID 652025, 2013; in the data active = activation above about 50%; inconclusive = mostly about 30% to 49%; also: 0% is about no effect
#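 Using fluorescent plate cytometry, EGFP and DsRed are detected in transgenic mouse T cells stimulated 18 h at 37 degrees C with antibody-coated beads after 60 min compound pretreatment.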
# TrxR1 inh = qHTS Assay for Inhibitors of Mammalian Selenoprotein Thioredoxin Reductase 1 (TrxR1): qHTS. hit rate 1% among 390,000. Thioredoxin reductase 1, cytoplasmic (Rattus norvegicus), O89049. Potency, µM (series often up to 114 µM), without a hit: top-dose activity change, negative = inhibition, most hits filed as inhibitors. recombinant rTrxR1, NADPH fluorescence consumption, selenite substrate; also: potency is read from the fitted curve at half-maximal effect; % is scaled to controls: 0 for no effect and ±100 for the full control effect; nearly all actives have a fitted effect of over 65% in size
# Target sequence (O89049 whole entry, looked up): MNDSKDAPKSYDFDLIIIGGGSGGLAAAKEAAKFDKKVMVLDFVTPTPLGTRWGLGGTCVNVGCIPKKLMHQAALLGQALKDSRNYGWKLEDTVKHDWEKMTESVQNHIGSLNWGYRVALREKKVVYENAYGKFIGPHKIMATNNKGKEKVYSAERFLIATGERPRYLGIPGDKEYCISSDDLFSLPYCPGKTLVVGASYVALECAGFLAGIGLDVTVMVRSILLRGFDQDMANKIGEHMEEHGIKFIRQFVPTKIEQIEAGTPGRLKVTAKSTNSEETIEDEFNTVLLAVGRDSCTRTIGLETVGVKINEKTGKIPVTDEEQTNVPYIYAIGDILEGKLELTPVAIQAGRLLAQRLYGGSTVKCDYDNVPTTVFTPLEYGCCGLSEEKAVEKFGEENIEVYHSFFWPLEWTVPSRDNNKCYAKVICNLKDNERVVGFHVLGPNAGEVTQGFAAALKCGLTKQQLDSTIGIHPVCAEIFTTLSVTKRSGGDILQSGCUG
#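 Rat TrxR1 (90 nM in the dispensed reagent) was pre-reduced with 400 uM NADPH for 5 min at room temperature, then incubated with compound for 15 min. After 400 uM selenite was added, NADPH fluorescence (Ex 340/Em 450 nm) was followed for 8 min.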
# BRCA1 expr up = qHTS Assay to Identify Small Molecule Activators of BRCA1 Expression. hit rate 1.1% among 380,000. MCF7-BRCA1-FFLuc reporter, luminescence, 48 h; response scale: scaled: vehicle 0%, 10 µM genistein 100%. AID 624202, 2012. Potency, µM (top dose mostly 46.1 µM), for the others: at the top dose activation, hits mostly activators; also: potency is read from the fitted curve at half-maximal effect; nearly all actives have a fitted effect of over 80% in size
#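 48 h compound treatment of MCF7-BRCA1-FFLuc cells (phenol-red free MEM, 37 °C), then 15 min with luciferase substrate and luminescence imaging.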
# TrxR1 substrate = qHTS Assay for Substrates of Mammalian Selenoprotein Thioredoxin Reductase 1 (TrxR1): qHTS | Thioredoxin reductase 1, cytoplasmic (Rattus norvegicus), O89049 | purified TrxR1 substrate turnover, NADPH consumption readout | Potency, µM (doses to about 114 µM), for inactives: top-dose activity change, negative = substrate turnover | hit rate 0.01% among 390,000; also: potency is read from the fitted curve at half-maximal effect; % is scaled to controls: 0 for no effect and ±100 for the full control effect; nearly all actives have a fitted effect of over 50% in size
#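 Rat TrxR1, dispensed at 90 nM, was prereduced with 400 uM NADPH (final) for 5 min at ~22 deg C, then incubated with compound 15 min before 400 uM selenite. A first-read NADPH fluorescence drop versus no-compound background flagged substrates.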
# mIDH1 inhibitor = qHTS for Inhibitors of mutant isocitrate dehydrogenase 1 (IDH1): qHTS; hit rate 0.093% among 390,000; Isocitrate dehydrogenase [NADP] cytoplasmic (Homo sapiens), O75874; IDH1-R132H enzyme, NADPH consumption, diaphorase/resazurin fluorescence; AID 602179, 2012; Potency, µM (highest dose often 76.6 µM), for inactives: at the highest dose activity change, negative = inhibition, most hits filed as inhibitors; also: potency is read from the fitted curve at half-maximal effect; % is scaled to controls: 0 for no effect and ±100 for the full control effect; nearly all actives have a fitted effect of over 65% in size
#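 IDH1-R132H (0.5 ug/mL) preincubated 30 min with compound, then NADPH (0.016 mM) and alpha-KG (2 mM) added; 80 min at RT, pH 7.5. Remaining NADPH coupled via diaphorase/resazurin to fluorescence (540/590 nm); concentration-response curves normalized to no-enzyme control.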
# Starred values were filed as active, the others as inactive; i = inactive; ? = inconclusive; nt = no result given; ! = a repeat was not active; [ ] = another dose, or the depositor's remark. Unless noted, calls follow the shape of the dose curve; as a rule, active = well fitted curve in the direction sought with a large enough effect; inconclusive = small, poorly fitted or top-dose-only effect, or another doubt; inactive = no such curve, though single readings can be large; an effect the other way counts as inactive or inconclusive.
SMILES,Giardia kill,IL2 activator,TrxR1 inh,BRCA1 expr up,TrxR1 substrate,mIDH1 inhibitor
O=C(Nc1cccc([N+](=O)[O-])c1)C(=O)N1CCCCC1,7.3,0.7,10.3%,4.47µM*,-2.2%,-13.7%
O=S(=O)(c1ccc2c(c1)CCCC2)N1CCN(c2nc(-c3cccs3)nc3ccccc23)CC1,5.9,nt,11.2%,0.0%,-2.1%,nt
O=Cc1ccc(N2CCOCC2)cc1,nt,nt,-3.0%,nt,-10.3%,nt
Clc1ccc2oc(-c3ccccc3)cc(=NCCCN3CCOCC3)c2c1,-87.2*,-0.6,16.9%[57.1 µM],55.6%,-6.0%[57.1 µM],2.6%
C=CCn1c(C)c(/C=C/c2cc[n+](C)cc2)c2ccccc21,23.1,122.4*,0.1%,-48.9%,-10.5%,-2.5%
CCCC(=O)Nc1ccc(C(=O)Nc2cccc(OC)c2)cc1,22.8,0.8,6.4%,42.1%,-1.9%,-1.9%
COc1ccc(C(=O)NCC(c2ccc(N(C)C)cc2)N2CCc3ccccc32)cc1 (stereo not given),nt,nt,-20.1%[57.1 µM],nt,-1.7%[57.1 µM],8.9%
CC(=O)c1sc(NC(=O)c2ccc3c(c2)OCO3)nc1C,2.3,-3.0,20.1%,2.51µM*,4.3%,0.0%
Cc1ccc(NC2=CC(c3ccccc3F)N(c3ccc(C)cc3)C2=O)cc1 (stereo not given),nt,nt,?,nt,26.1%,-11.1%
Cc1ccc(SCc2cn3cccnc3n2)cc1,2.7,-0.8,10.9%[57.1 µM],11.2µM*,-9.8%,5.9%
NC(=O)c1ccsc1NC(=O)c1ccc(S(=O)(=O)N2CCCCC2)cc1,22.7,-3.0,-8.6%,80.9%,1.7%,8.3%
O=C(COC(=O)/C=C/c1cccs1)Nc1nc(-c2ccccc2)cs1,7.6,-0.1,56.2µM*,17.2%,1.2%,9.5%
Cc1ccc2nc(CSc3nc(C)ccc3C#N)[nH]c2c1,-88.3*,-2.6,6.1%,-104.5%,18.9%,15.2%
COc1cc2ccccc2cc1C(=O)Nc1ccc2oc(-c3ccc(F)cc3)nc2c1,nt,nt,6.9%,nt,36.1%,13.9%
COC(=O)c1c(SC)nc2ccccc2c1OCc1ccccc1C,nt,nt,19.1%[57.1 µM],0.0%,-0.1%[57.1 µM],-8.8%
CCS(=O)(=O)c1ncc(Cl)c(C(=O)Nc2ccccc2OC)n1,-13.6,-4.4,?,-54.6%,0.7%,14.4%
CCN(CC)S(=O)(=O)c1ccc2nc(NC(=O)c3ccco3)sc2c1,4.7,-0.9,2.9%[11.4 µM],11.2µM*,-5.8%[11.4 µM],-6.4%
CCOc1ccccc1NC(=O)c1nc(S(=O)(=O)Cc2ccccc2)ncc1Cl,19.9,0.1,7.94µM*,-67.3%,-3.6%,-3.0%
N#Cc1nc(-c2ccc(COc3ccc(Cl)cc3)o2)oc1N1CCCCC1,nt,nt,13.3%,nt,6.7%,-2.4%
O=C(CCCN1C(=O)c2ccccc2C1=O)NCCC1=CCCCC1,5.4,-3.3,9.3%,-5.2%,-9.3%,2.4%
COc1cc(NC(=O)c2ccc(NC(=O)N3CCSc4ncccc43)cc2)cc(OC)c1,nt,nt,20.6%,nt,11.0%,0.4%
C=CCn1cc(/C=C/c2cc[n+](C)cc2)c2ccccc21,15.1,457.4*,-24.9%,-45.2%,-21.9%,13.6%
O=[N+]([O-])c1ccc(O/N=[N+](\[O-])N2CCCCC2)c([N+](=O)[O-])c1,nt,nt,22.4µM*,6.4%,-10.9%,nt
CC1=C(/C=C/C(C)=C/C=C/C(C)=C/C(=O)O)C(C)(C)CCC1,5.0,0.0,25.1µM*!,-11.6%,8.1%[57.1 µM],-7.9%
CC1=NN(c2ccccc2)C(=O)/C1=C\c1ccc(Oc2ccc([N+](=O)[O-])cc2[N+](=O)[O-])cc1,5.9,-1.2,3.98µM*,-58.7%,1.0%[57.1 µM],-3.3%
COc1ccc(N2C(=O)CC(N3CCN(c4ccc(S(C)(=O)=O)cc4)CC3)C2=O)cc1 (stereo not given),8.2,-3.8,15.8µM*,-25.1%,8.8%,-5.7%
COc1cc2c(cc1NC(=O)COc1ccc(Br)cc1C)oc1ccccc12,nt,nt,40.2%,nt,18.1%,15.6%
